Assay results: PubChem BioAssay AID1159580 (chemical genetic matrix, 2015)
Values joined by “and” are separate entries in the source; they are usually repeats but may differ in a detail not shown here. Equal values may be shown once. The campaign covered roughly 5,500 compounds. About 2,000 (36%) were called active. Roughly 18% stayed inconclusive and do not appear here. Rule as the data show it: active = normalized growth mostly below about 0.91 (no sharp cut-off); inconclusive = no clear call, values can overlap the other calls; inactive = mostly above about 0.92. Some of the results follow.

Test: chemical genetic growth profiling, strain panel (AID 1159580);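 also: tested at 20 µM; growth read once vehicle control cultures reached saturation at 30 °C; 1 = growth at the plate median or of vehicle wells; lower values mean less growth of the strain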
Conditions: growth OD

Measured: normalized growth

COc1ccc2c(c1OC)OC[C@@H](c1ccc(OC)c(OC)c1OC)C2
inactive: S. cerevisiae deletion strains, locus YAL013W, strain DEP1, active compounds read low 1.01 | S. cerevisiae deletion strains, locus YBR021W, strain FUR4, active compounds read low 0.972 | S. cerevisiae deletion strains, locus YBR229C, strain ROT2, active compounds read low 1 | S. cerevisiae deletion strains, locus YCL029C, strain bik1, active compounds read low 1.01 | S. cerevisiae deletion strains, locus YDL035C, strain GPR1, active compounds read low 1.01 | S. cerevisiae deletion strains, locus YDL074C, strain BRE1, active compounds read low 0.999 | S. cerevisiae deletion strains, locus YDL101C, strain DUN1, active compounds read low 1.01 | S. cerevisiae deletion strains, locus YDL134C, strain PPH21, active compounds read low 0.999 | S. cerevisiae deletion strains, locus YDL185W, strain tfp1, active compounds read low 1.02 | S. cerevisiae deletion strains, locus YDL192W, strain arf1, active compounds read low 1.01 | S. cerevisiae deletion strains, locus YDR101C, strain arx1, active compounds read low 1 | S. cerevisiae deletion strains, locus YDR162C, strain NBP2, active compounds read low 1 | S. cerevisiae deletion strains, locus YDR318W, strain mcm21, active compounds read low 1.03 | S. cerevisiae deletion strains, locus YDR388W, active compounds read low 1.01 | S. cerevisiae deletion strains, locus YDR502C, strain sam2, active compounds read low 0.996 | S. cerevisiae deletion strains, locus YEL061C, strain CIN8, active compounds read low 1.01 | S. cerevisiae deletion strains, locus YER110C, active compounds read low 1 | S. cerevisiae deletion strains, locus YER155C, strain BEM2, active compounds read low 1.01 | S. cerevisiae deletion strains, locus YER167W, strain BCK2, active compounds read low 1.03 | S. cerevisiae deletion strains, locus YGL078C, strain dbp3, active compounds read low 1 | S. cerevisiae deletion strains, locus YGL086W, strain mad1, active compounds read low 0.994 | S. cerevisiae deletion strains, locus YGL248W, strain PDE1, active compounds read low 1.01 | S. cerevisiae deletion strains, locus YGR078C, strain PAC10, active compounds read low 0.998 | S. cerevisiae deletion strains, locus YGR135W, strain pre9, active compounds read low 0.999 | S. cerevisiae deletion strains, locus YGR252W, strain gcn5, active compounds read low 0.976 | S. cerevisiae deletion strains, locus YHR030C, strain SLT2, active compounds read low 1.02 and 1.03 | S. cerevisiae deletion strains, locus YHR079C, strain IRE1 (second series), active compounds read low 1.01 | S. cerevisiae deletion strains, locus YHR079C, strain IRE1, active compounds read low 1.02 | S. cerevisiae deletion strains, locus YHR094C, strain hxt1, active compounds read low 1.01 | S. cerevisiae deletion strains, locus YHR129C, strain ARP1, active compounds read low 1.02 | S. cerevisiae deletion strains, locus YHR200W, strain rpn10, active compounds read low 1.01 | S. cerevisiae deletion strains, locus YIL066C, strain RNR3, active compounds read low 1.01 | S. cerevisiae deletion strains, locus YIL073C, strain SPO22, active compounds read low 1.03 | S. cerevisiae deletion strains, locus YIL125W, strain kgd1, active compounds read low 1 | S. cerevisiae deletion strains, locus YIR030C, strain dcg1, active compounds read low 1.01 | S. cerevisiae deletion strains, locus YJL095W, strain BCK1, active compounds read low 0.998 and 1.04 | S. cerevisiae deletion strains, locus YJL134W, strain LCB3, active compounds read low 1.01 | S. cerevisiae deletion strains, locus YJL168C, strain set2, active compounds read low 1.01 | S. cerevisiae deletion strains, locus YJL187C, strain SWE1 (second series), active compounds read low 1 | S. cerevisiae deletion strains, locus YJR043C, strain POL32, active compounds read low 1.02 | S. cerevisiae deletion strains, locus YJR066W, strain TOR1, active compounds read low 0.983 | S. cerevisiae deletion strains, locus YKL009W, strain mrt4, active compounds read low 1.01 | S. cerevisiae deletion strains, locus YKL068W, active compounds read low 1 | S. cerevisiae deletion strains, locus YKL085W, strain MDH1 (second series), active compounds read low 0.993 | S. cerevisiae deletion strains, locus YKL085W, strain MDH1, active compounds read low 0.993 | S. cerevisiae deletion strains, locus YKL190W, strain CNB1, active compounds read low 1.01 | S. cerevisiae deletion strains, locus YKR001C, strain vps1, active compounds read low 1 | S. cerevisiae deletion strains, locus YLR039C, strain RIC1, active compounds read low 1.13 | S. cerevisiae deletion strains, locus YLR058C, strain SHM2, active compounds read low 1 | S. cerevisiae deletion strains, locus YLR102C, strain apc9, active compounds read low 1.02 | S. cerevisiae deletion strains, locus YLR113W, strain HOG1, active compounds read low 0.939 | S. cerevisiae deletion strains, locus YLR262C, strain YPT6, active compounds read low 1.14 | S. cerevisiae deletion strains, locus YLR268W, strain sec22, active compounds read low 0.996 | S. cerevisiae deletion strains, locus YLR330W, strain CHS5, active compounds read low 1.01 | S. cerevisiae deletion strains, locus YLR342W, strain FKS1 (second series), active compounds read low 1.04 | S. cerevisiae deletion strains, locus YLR371W, strain rom2, active compounds read low 1.01 | S. cerevisiae deletion strains, locus YLR418C, strain cdc73, active compounds read low 0.988 | S. cerevisiae deletion strains, locus YML016C, strain PPZ1, active compounds read low 1.02 | S. cerevisiae deletion strains, locus YML032C, strain rad52, active compounds read low 1.02 | S. cerevisiae deletion strains, locus YML124C, strain tub3, active compounds read low 1 | S. cerevisiae deletion strains, locus YMR078C, strain ctf18, active compounds read low 1 | S. cerevisiae deletion strains, locus YMR223W, strain ubp8, active compounds read low 0.999 | S. cerevisiae deletion strains, locus YMR263W, strain SAP30, active compounds read low 0.996 | S. cerevisiae deletion strains, locus YMR307W, strain GAS1, active compounds read low 0.927 | S. cerevisiae deletion strains, locus YNL067W, strain RPL9B, active compounds read low 1.01 | S. cerevisiae deletion strains, locus YNL183C, strain NPR1, active compounds read low 0.97 | S. cerevisiae deletion strains, locus YNL233W, strain BNI4, active compounds read low 0.997 | S. cerevisiae deletion strains, locus YNL250W, strain rad50, active compounds read low 0.998 | S. cerevisiae deletion strains, locus YNL271C, strain bni1, active compounds read low 0.999 | S. cerevisiae deletion strains, locus YNL298W, strain CLA4, active compounds read low 0.998 | S. cerevisiae deletion strains, locus YNL307C, strain MCK1, active compounds read low 1.04 | S. cerevisiae deletion strains, locus YNL322C, strain KRE1, active compounds read low 1.01 | S. cerevisiae deletion strains, locus YNR052C, strain pop2, active compounds read low 1.02 | S. cerevisiae deletion strains, locus YOL012C, strain htz1 1.06 | S. cerevisiae deletion strains, locus YOL147C, strain pex11, active compounds read low 1 | S. cerevisiae deletion strains, locus YOR061W, strain CKA2, active compounds read low 1.01 | S. cerevisiae deletion strains, locus YOR069W, strain VPS5, active compounds read low 1.01 | S. cerevisiae deletion strains, locus YOR136W, strain idh2, active compounds read low 1.01 | S. cerevisiae deletion strains, locus YOR144C, strain elg1, active compounds read low 1 | S. cerevisiae deletion strains, locus YOR184W, strain ser1, active compounds read low 0.976 | S. cerevisiae deletion strains, locus YOR231W, strain MKK1, active compounds read low 1.06 | S. cerevisiae deletion strains, locus YOR316C, strain cot1, active compounds read low 1.01 | S. cerevisiae deletion strains, locus YPL241C, strain CIN2, active compounds read low 1.01 | S. cerevisiae deletion strains, locus YPL256C, strain CLN2, active compounds read low 1.06 | S. cerevisiae deletion strains, locus YPR119W, strain clb2, active compounds read low 1 | S. cerevisiae deletion strains, locus YPR141C, strain kar3, active compounds read low 1.02 | S. cerevisiae deletion strains, locus YPR163C, strain tif3, active compounds read low 1.01 | S. cerevisiae deletion strains, locus YPR167C, strain met16, active compounds read low 1.01 | S. cerevisiae deletion strains, strain wtn01, active compounds read low 1.02 | S. cerevisiae strains, strain wild type, active compounds read low 1.01
